For experiment [1], the target named is T1, Aspartate--tRNA(Asp/Asn) ligase (Mycobacterium tuberculosis (strain ATCC 25618 / H37Rv)) (UniProt P9WFW3). Note: in the data most compounds retested in dose-response had high values.
T1 sequence (whole entry): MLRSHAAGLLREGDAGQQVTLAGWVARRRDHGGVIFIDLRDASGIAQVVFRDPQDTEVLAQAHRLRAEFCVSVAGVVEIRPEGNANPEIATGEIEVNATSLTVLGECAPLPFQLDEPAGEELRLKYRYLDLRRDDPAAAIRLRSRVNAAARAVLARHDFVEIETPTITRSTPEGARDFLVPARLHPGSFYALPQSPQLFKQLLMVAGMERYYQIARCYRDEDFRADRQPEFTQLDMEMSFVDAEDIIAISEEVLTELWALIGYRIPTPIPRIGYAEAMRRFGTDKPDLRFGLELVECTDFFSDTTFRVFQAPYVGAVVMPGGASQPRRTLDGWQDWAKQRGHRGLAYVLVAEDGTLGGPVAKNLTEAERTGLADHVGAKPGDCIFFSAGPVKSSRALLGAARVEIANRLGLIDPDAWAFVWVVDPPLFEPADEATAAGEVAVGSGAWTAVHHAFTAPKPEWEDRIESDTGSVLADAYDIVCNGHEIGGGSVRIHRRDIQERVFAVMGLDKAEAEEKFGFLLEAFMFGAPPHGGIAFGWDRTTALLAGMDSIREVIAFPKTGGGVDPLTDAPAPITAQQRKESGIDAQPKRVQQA
The experiment is described as follows: Assay for Asp RNA synthetase-1 from Mycobacterium tuberculosis. Type of experiment: functional. Also on record: scale not given: direction of the effect not stated beside the values. Particulars: 30 µM.

Experiment [2] addresses Shiga toxin 2 (Escherichia coli O157:H7) (UniProt P09385+P09386). Put plainly: E. coli 0.157:H7 Shiga Toxin SOP - stx2 screening assay. Also on record: scale not given: direction of the effect not stated beside the values. Type of experiment: functional. Particulars: 30 µM.

Consider `Cc1cnn(C2CN(Cc3nc(C(C)(C)C)no3)C2)c1`, for which the Percent Effect in experiment [1] was -0.0303%; in experiment [2], -32.1%.
As for `O=C(NCCN1CCC(c2cccs2)CC1)c1ccccc1C(F)(F)F`, the Percent Effect in experiment [1] was -10.3%; in experiment [2] it was -49.7%.
In the same order, the values of `COCc1noc(C2(c3ccc(Br)cc3)CCOCC2)n1` are 0.524% and -0.633%.
In the same order, the values of `CC(C)c1noc(CCCC(=O)N2CCN(Cc3ccncc3)CC2)n1` are 3.6% and -20.6%.
Take `CC(c1nc(C2CC2)no1)N1CCN(CCOCC(F)(F)F)CC1` (configuration not stated): the Percent Effect in experiment [1] was -1.02%; in experiment [2] it was -10.3%.
For `CCN(CC)C(=O)c1ccc(-c2ccsc2)nc1C` the same measures were -1.17% and -6.7%.
Regarding `CN(C)C(=O)N1C[C@@H]2COC[C@]2(CNS(C)(=O)=O)C1`, the figures for the Percent Effect in experiment [1] and in experiment [2] were -0.382% and -0.0161%, respectively.
For the compound `Cc1cnn(CC2CCCN2Cc2cc(=O)n3cccc(C)c3n2)c1` (configuration not stated), the Percent Effect stood at 3.68% in experiment [1] and 8% in experiment [2].
For `O=C1CC(c2ccccc2)c2c(n3ccsc3nc2=O)N1` (configuration not stated) the same measures were -1.74% and -13.6%.
For `C=Cc1ccc(C(=O)N2CCCC(Nc3ccc(OC)cc3)C2)cc1` (configuration not stated) the same measures were 1.04% and -6.01%.
In the same order, the values of `O=C(CCCOCc1ccccc1)N1CCCC1c1ccccn1` (configuration not stated) are -1.14% and -0.85%.
For `Cc1ccc(CN(Cc2cccnc2)C2CC(C)(C)NC(C)(C)C2)s1`, the Percent Effect turned out to be 3.32% in experiment [1] and 13.4% in experiment [2].
`Cn1ncc2c1CCCC2NCc1cnc(-c2ccccc2)nc1` (configuration not stated): the Percent Effect is 8.81% in experiment [1] and -1.99% in experiment [2].
In the case of `COc1cc(C(=O)N(Cc2cnn(C)c2)C(C)C)ccc1OCC(N)=O`, the Percent Effect worked out at 0.225% in experiment [1] and 33% in experiment [2].
`COCCN1CCOCC2(CCCN(Cc3ccc(C)o3)C2)C1` (configuration not stated): the Percent Effect is -0.582% in experiment [1] and -6.63% in experiment [2].
`CC(C)Cc1noc(CN2CCC(NC(=O)c3cccs3)CC2)n1`: the results for the Percent Effect in experiment [1] and in experiment [2] were 1.37% and -32.8%, respectively.
For `CC(O)CN1CCN(C(=O)CN(C)c2ccc(Cl)cn2)CC1` (configuration not stated) the same measures were 0.546% and -10.6%.
Consider `Cc1cc(CN2CCN(CC(O)C(C)(C)C)CC2)no1` (configuration not stated), for which the Percent Effect in experiment [1] was -13.9%; in experiment [2], 0.649%.
In the same order, the values of `CCn1cc(C(=O)N2CCCC(c3[nH]ncc3S(C)(=O)=O)C2)cn1` (configuration not stated) are -3.25% and -8.37%.
Consider `Cc1csc2c(N3CCC(NCCCc4ccncc4)CC3)ncnc12`, for which the figures for the Percent Effect in experiment [1] and in experiment [2] were 8.8% and -69.6%, respectively.
As for `CC(C)c1noc(CN(Cc2cccs2)C2CC2)n1`, the values for the Percent Effect in experiment [1] and in experiment [2] were -0.416% and -48.4%, respectively.
In the same order, the values of `Cc1nn(C)c(N2CCOCC2)c1CNC1CCc2cc(F)ccc21` (configuration not stated) are -1.16% and -5.02%.
In the case of `CN(Cc1ccco1)Cc1cncc2c1CCN(c1ncccn1)C2`, the Percent Effect was 0.874% in experiment [1] and -26.7% in experiment [2].
For `COC(=O)N1CCc2ccc(NC(=O)c3cn(C)nn3)cc2C1` the same measures were -0.627% and -90%.
For `CC(NC(=O)NCCCn1cccn1)c1ccc2c(c1)NC(=O)CO2` (configuration not stated) the same measures were -5.91% and -20.8%.
In the same order, the values of `O=c1c(-c2ccnc(NC3CCOCC3)n2)cnc2sc(Cl)cn12` are -3.81% and -50%.
In the case of `Cc1nc(CN2CCN(Cc3ccoc3)Cc3cccnc32)cs1`, the Percent Effect in experiment [1] was 4.04%; in experiment [2], -1.98%.
`CSc1ncccc1C(=O)N1C[C@H]2CC[C@@H]1CN(c1ncccn1)C2`: the Percent Effect in experiment [1] is 4.84%; in experiment [2] it was -56.4%.
As to `CC(C)Cc1cc(C(=O)NCc2nnc[nH]2)[nH]n1`, the Percent Effect in experiment [1] came out at 1.11%; in experiment [2], 2.04%.
In the same order, the values of `Cc1nc(CN2CCCN(C(=O)C3(C#N)CCCCC3)CC2)cs1` are 1.34% and 11.8%.
In the same order, the values of `Cc1ccc(NC2CCN(C(=O)Cc3csc(C)n3)CC2)nn1` are 4.42% and 17.7%.
As for `COc1ccc(Br)c(C(=O)NCCNc2ccc(C(F)(F)F)cn2)c1`, the figures for the Percent Effect in experiment [1] and in experiment [2] were 7.7% and 23.3%, respectively.
For `CC(C)COC(C)C(=O)NCc1ccc(OC(C)C)nc1` (configuration not stated) the same measures were 1.79% and 9.54%.
With `Cn1cc(N2CCC3(CCN(S(=O)(=O)C4CC4)C3)C2=O)cn1` (configuration not stated), the Percent Effect was -3.64% in experiment [1] and -21.1% in experiment [2].
For `Cc1ncc(-c2nc3cc(S(=O)(=O)N4CCCC4)ccc3n2C)cn1` the same measures were 6.27% and 0.802%.
Consider `N#Cc1ccccc1N1CCCN(C(=O)CCn2cccn2)CC1`, for which the Percent Effect in experiment [1] was -10.7%; in experiment [2], 3.42%.
As for `CC1COCCN1Cc1nc(-c2cccs2)no1` (configuration not stated), the Percent Effect in experiment [1] was found to be 14.7%; in experiment [2] it was 20.8%.
In the same order, the values of `CC(C)c1n[nH]c(C2CN(C(=O)c3csnn3)CCO2)n1` (configuration not stated) are -5.03% and -13.5%.
Take `CCCc1nc(C)c(C(=O)NS(=O)(=O)c2ccc(C#N)cc2)s1`: the Percent Effect in experiment [1] is 0.836%; in experiment [2], 8.1%.
As for `CN(C)C(=O)CNC(=O)CCn1ncc2c(Cl)cccc21`, the Percent Effect in experiment [1] is -0.813%; in experiment [2] it was -27.9%.
In the same order, the values of `Clc1ccc(OCCN2CCN(CCn3cncn3)CC2)cc1` are -1.39% and -23.5%.
Regarding `Cc1nn(C)c2sc(C(=O)N3CCCC(n4ccnc4C)C3)cc12` (configuration not stated), the Percent Effect was -1.41% in experiment [1] and -28.1% in experiment [2].
Regarding `COc1ccccc1CC1CCCN(CC(=O)N2CCOCC2)C1` (configuration not stated), the Percent Effect in experiment [1] was -1.41%; in experiment [2], 16.7%.
With `CN1CCCN(c2nccc(-c3c[nH]nc3C3CCCCC3)n2)CC1`, the Percent Effect in experiment [1] is 14.1%; in experiment [2], -32.4%.
As for `O=C(Nc1cccc2c1CCCC2)C1CCCN1c1nccs1` (configuration not stated), the Percent Effect is 2.28% in experiment [1] and -43.4% in experiment [2].
Turning to `O=C1[C@@H]2CCN(Cc3ccoc3)C[C@@H]2OCCN1Cc1cccnc1`, the Percent Effect in experiment [1] was -0.368%; in experiment [2] it was -11.5%.
